Measurements published in PubChem BioAssay (NCATS).
Inconclusive results are not listed. A call without a number means that no potency is given here. Values without a mark were called inactive. Calls of active or inactive are those of the source. Calls follow the shape of the dose curve; as a rule, active = well fitted cell-killing curve with a large enough effect; inconclusive = small, poorly fitted or top-dose-only effect, or effect the other way; inactive = no such curve, though single readings can be large or run the other way.

Test: Viability qHTS for spleen associated tyrosine kinase inhibitor (SYKi) naive MV4-11 cells (AID 1963823); also: nearly all actives have a fitted effect of over 40% in size
Conditions: MV4-11 AML viability, CellTiter-Glo luminescence, 72 h; series mostly up to 45 µM
Summary of the method: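 SYK inhibitor-naive MV4-11 cells, 500 per well, exposed to compounds for 72 hr at 37 C, 5% CO2. Viability read as CellTiter-Glo luminescence after 10 min at room temperature.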
Potency is read from the fitted curve at half-maximal effect.

| SMILES | Potency | viability (% of control) |
| --- | --- | --- |
| CCC/C=C/C=C/C1CC(O)C(O)C(=O)C1CO (stereo not given) | inactive |  |
| CCC(C)C(=O)O[C@H]1[C@@H](OC(=O)c2ccoc2)C[C@](C)(O)[C@]23OC(C)(C)[C@H](C[C@H](OC(=O)c4ccoc4)[C@]12COC(C)=O)[C@H]3OC(C)=O (stereo not given in full) | inactive |  |
| C=C(CCO)C(=O)OCC1OCC(OC(=O)C(=C)CCO[C@@H]2O[C@H](CO)[C@@H](O)[C@H](O)[C@H]2O)C(O)C1O (stereo not given in full) | inactive |  |
| C=C1[C@H]2CCC3[C@]4(C)CCC[C@@](C)(C(=O)O)C4CC[C@]3(C2)[C@H]1OC(C)=O (stereo not given in full) | inactive |  |
| CC1(C)C[C@H](O)C[C@@]2(C)OC(=O)C=C12 | inactive |  |
| COc1ccc(CCN(C)CCCC(C#N)(c2cc(OC)c(OC)c(OC)c2)C(C)C)cc1OC (stereo not given) | 23700 nM (active) |  |
| C[C@@]1(F)[C@H](O)[C@@H](CO)O[C@H]1n1ccc(N)nc1=O | inactive |  |
| O=C(C1=CCN2c3c(cccc31)OC[C@H]2CN1CCOCC1)c1cccc2ccccc12 | 14600 nM (active) |  |
| C=C1CCC2C(C)(C(=O)O)CCCC2(C)C1CCC1=CCOC1=O (stereo not given) | inactive |  |
| Cc1cc(CO)c(O)c(C(=O)CC2CC(=O)NC(=O)C2)c1 | inactive |  |
| CN(CCOc1ccc(C[C@H](Nc2ccccc2C(=O)c2ccccc2)C(=O)O)cc1)c1ccccn1 | inactive |  |
| COc1cccc2cc3c(c(O[C@@H]4O[C@H](CO[C@@H]5O[C@H](CO)[C@@H](O)[C@H](O)[C@H]5O)[C@@H](O)[C@H](O)[C@H]4O)c12)C(C)OC3=O (stereo not given in full) | inactive |  |
| C=C1C(=O)O[C@@H]2[C@H]3C(C)=CC(=O)C3=C(C)CC[C@@H]12 | 2060 nM (active) |  |
| CC(C)C[C@H](CC(=O)NO)C(=O)N[C@@H](Cc1ccc2ccccc2c1)C(=O)N[C@@H](C)C(=O)NCCN | inactive |  |
| COc1cc(O)cc(C)c1C(=O)O[C@H]1[C@@H](OC(C)=O)[C@H](n2ccc(=O)[nH]c2=O)O[C@@H]1CO | inactive |  |
| CNC12CC3C[C@@](C)(C1)C[C@](C)(C3)C2 | inactive |  |
| C=CC1(C)C=C2CC[C@H]3[C@@](C)(C(=O)O)CCC[C@]3(C)C2CC1 (stereo not given in full) | 1610 nM (active) |  |
| C=CC(=O)N1CCCN(c2cc(NCCC(=O)O)nc(-c3ccccn3)n2)CC1 | inactive |  |
| COc1ccc2c(c1)N1C(=O)C[C@@]34C=CC[N@+]5([O-])CC[C@H]2[C@H](CC3)[C@@]145 | 6400 nM (active) |  |
| C=C1CCC2C(C)(COC(C)=O)CCCC2(C)C1CCC(C)CC(=O)O (stereo not given) | inactive |  |

| SMILES | Potency | viability (% of control) |
| --- | --- | --- |
| CC/C=C/C(O)C(O)C1=C(C)C(=O)C2(O1)C(=O)NC(OC)(C(=O)c1ccccc1)C2O (stereo not given) | inactive |  |
| CC(=O)NC1C(OC(C)(C)C2CCC3(C)C=C(C4CCC5C4(C)CC(O)C4OC(C(C)(C)O)CCC45C)CCC3O2)OC(CO)C(O)C1O (stereo not given) | 1930 nM (active) |  |
| C[C@@H]1O[C@@H](O[C@H]2[C@H](O)[C@@H](O)[C@H](OC[C@H]3O[C@@H](OC(=O)[C@]45CCC(C)(C)C[C@H]4C4=CCC6[C@@]7(C)CC[C@H](O[C@@H]8OC[C@H](O)[C@H](O[C@@H]9O[C@H](CO)[C@@H](O)[C@H](O)[C@H]9O)[C@H]8O)[C@@](C)(CO)C7CC[C@@]6(C)[C@]4(C)CC5)[C@H](O)[C@@H](O)[C@@H]3O)O[C@@H]2CO)[C@H](O)[C@H](O)[C@H]1O (stereo not given in full) |  | 98% [at 9.25 µM] |
| CC(C)=C1C[C@@]2(C)C(=CC1=O)CC[C@@H](O)[C@@H]2C | inactive |  |
| Cc1ccc(NC(=O)N2CCN(c3nc(N)nc4sc(-c5cccnc5)nc34)CC2)cc1 | 13 nM (active) |  |
| COc1ccc(CNC(=O)c2sc3nc(C)cc(C)c3c2N)cc1 | inactive |  |
| O=C(O)C(Cc1ccccc1)NC(=O)C1CCCN1 (stereo not given) | inactive |  |
| CC1=CCC2C(C)(CO)CCCC2(C)C1CC12OC1C(O)C(CO)=CC2O (stereo not given) | inactive |  |
| O=C(O)c1ccncc1Nc1nn(CCN2CCC(F)(F)CC2)c2ccc(F)cc12 | inactive |  |
| C/C=C1/[C@H](O[C@@H]2O[C@H](CO)[C@@H](O)[C@H](O)[C@H]2O)OC=C(C(=O)OC)[C@H]1CC(=O)OCCc1ccc(O)c(O)c1 | inactive |  |
| CCN(CC)c1ccc2c(O)c(C=Nc3ccc(CC(=O)O)c(-c4c5c(nc6ccccc46)CCC(C(=O)NN)C5)c3)c(=O)oc2c1 (stereo not given) | 2590 nM (active) |  |
| O=C(NNc1nc2cc(F)ccc2n2cccc12)c1cnccn1 | 820 nM (active) |  |
| COc1cc(C2OCC3C(c4ccc(OC5OC(CO)C(O)C(O)C5O)c(OC)c4)OCC23)ccc1O (stereo not given) | inactive |  |
| CC/C(C)=C/C(=O)OC1C(OC2(C)CCC3C(C4C(C)CCC42)C3(C)C)OC(C)C(O)C1O (stereo not given) | 8930 nM (active) |  |
| CC(C)CC1OC(=O)C2CCCN2C(=O)CCNC(=O)C(Cc2ccccc2)NC(=O)C(C(C)C)N(C)C(=O)C(C(C)C)N(C)C1=O (stereo not given) | inactive |  |
| CC(=O)O[C@H]1[C@@]2(O)C[C@H](C)[C@H](OC(=O)c3ccccc3)[C@@H]2[C@@H](OC(=O)CO)[C@]2(OC(C)=O)C[C@H]3C(=O)C(C)(C)C[C@@H]3[C@@]1(C)[C@H]2OC(C)=O | inactive |  |
| CCn1cc(C2=NOC(C(=O)Nc3c(C)n(C)n(-c4ccccc4)c3=O)C2)c(C)n1 (stereo not given) | inactive |  |
| COc1cc(/C=C/CO)ccc1O[C@@H]1O[C@H](CO)[C@@H](O)[C@H](O)[C@H]1O | inactive |  |
| C[C@@H]1C[C@H]2OC(=O)[C@@]3(C)CCC[C@](C)(C23)[C@@]1(O)CCC1=CC(=O)OC1O (stereo not given in full) | inactive |  |
| Cc1cc(Cl)ccc1COc1ccnn1-c1cc(C(=O)O)ccn1 | inactive |  |
